This note sets out measurements from PubChem BioAssay.

Chain of Follistatin (Homo sapiens) (P19883 whole entry, looked up): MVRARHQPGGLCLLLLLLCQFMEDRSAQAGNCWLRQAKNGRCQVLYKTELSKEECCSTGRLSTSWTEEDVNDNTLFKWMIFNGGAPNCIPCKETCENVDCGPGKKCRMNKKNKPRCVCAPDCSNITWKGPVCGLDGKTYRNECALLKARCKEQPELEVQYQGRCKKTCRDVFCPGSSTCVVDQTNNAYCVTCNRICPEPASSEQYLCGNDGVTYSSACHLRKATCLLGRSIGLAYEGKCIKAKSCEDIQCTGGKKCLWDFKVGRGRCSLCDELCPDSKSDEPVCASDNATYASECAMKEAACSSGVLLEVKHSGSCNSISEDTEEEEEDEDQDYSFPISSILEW

The test system of one experiment is Fibrinogen (Alexa647-labelled). The experiment is described as follows: Alexa647-fibrinogen binding to printed small molecules – biochemical, small-molecule microarray, 635/667 nm fluorescence, artefact control for SMM control-protein annotation, profiling panel (AID 1131).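 Note: z-score merges 667 nm fluorescence with per-spot signal-to-noise over triplicate slides.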 The note with it: fibrinogen-A647 binding fluorescence, higher = more signal.
The compound `C=C(C(=O)CC[C@@H](OC(=O)c1ccccc1-c1ccccc1C(=O)O)c1ccc(OCCO)cc1)C(C)C` yielded a composite z-score of 0.691.
The same measure, in the same setting: to `COCCOC(=O)N1C(=O)[C@@]2(c3cc(C#CCCO)ccc31)[C@H](C(=O)N1CCN(c3ncccn3)CC1)[C@H]1C(=O)O[C@H](c3ccccc3)[C@H](c3ccccc3)N1[C@@H]2c1ccc(OCCO)cc1` belongs 0.972; to `O=C1OC[C@@H](c2ccccc2)n2cc(/C=C/c3ccccc3)cc21`, 0.5; to `CCOC(=O)C[C@H]1[C@H](OC(=O)c2cc3ccccc3oc2=O)[C@@H](NC(=O)Cc2ccc(OC)cc2)c2cc(OCCCO)ccc2N1C(=O)Cc1ccc(OC)cc1`, 1.03.
Still for that read-out and setting: the result for `C=CCN1C(=O)[C@@]2(O[C@@H](CCO)[C@H]([Si](C)(C)c3ccc(OC)cc3)[C@H]2C)c2cc(N3CCCCC3=O)ccc21` reads 0.745; that for `COc1ccc(CCNC(=O)[C@@]2(C)c3ccccc3C(=O)N(Cc3ccc(OC(F)(F)F)cc3)[C@H]2c2ccc(CO)cc2)cc1`, 0.576.
On the same count and under the same terms, to `COC(=O)[C@@]1(Cc2ccccc2)[C@H]2c3cc(C(=O)N(C)C)n(CCF)c3C[C@H]2CN1C(=O)c1ccccc1` belongs 0.339; to `COc1ccc(NN2C(C(O)c3ccc(F)cc3)C=CC3C(=O)N(C4CCCCC4)C(=O)C32)cc1` (centres undefined), 0.997; to `COC(=O)[C@@]1(Cc2ccc(F)cc2)[C@H]2c3cc(C(=O)N(C)C)n(Cc4ccsc4Br)c3C[C@H]2CN1C(=O)c1ccccc1`, 1.04.
In the case of `COc1ccc(NN2C(C(O)c3ccccc3)C=CC3C(=O)N(C4CCCCC4)C(=O)C32)cc1` (centres undefined), the composite z-score was 0.996.
The same measure, in the same setting: the result for `C=CC[C@H](OC(=O)Nc1ccc(SC)cc1)c1ccc(O)c(F)c1` reads -0.0381; that for `CO[C@H]1O[C@H](CO)[C@@H](OC(=O)CCc2ccccc2)[C@@H]2OC(=O)[C@@H](Cc3ccc4ccccc4c3)C/C=C/C[C@H](Cc3ccc4ccccc4c3)C(=O)O[C@@H]12`, -0.142.
Same read-out and setting: the result for `COC(=O)[C@H](Cc1ccccc1)N1CC(C)(OC)O[C@@H](Cc2ccccc2)[C@H]1/C=C/C1CC1` (some centres undefined) reads 0.47; that for `C[C@H]1C2[C@H](Cc3ccccc3)NC(=O)[C@]23C(=O)N[C@@H](Cc2ccccc2)C(=O)N2CCC[C@H]2C(=O)NC/C=C/CC/C=C/C3[C@@H]2O[C@]12C` (some centres undefined), 0.596.
The same measure, in the same setting: to `C=C(C(=O)CC[C@@H](OC(=O)c1ccccc1-c1ccccc1C(=O)O)c1cccc(OCCO)c1)C(C)C` belongs -0.0661.
Turning to `C=C(CCCC)C(=O)CC[C@H](OC(=O)c1ccccc1-c1ccccc1C(=O)O)c1cccc(OCCO)c1`, the composite z-score was -0.435.
On to `C=C(CCCC)/C(=C/C[C@@H](OC(C)=O)c1cccc(OCCO)c1)c1cc(C(=O)OC)ccc1OC`, for which the composite z-score was found to be 0.249.
Same read-out and setting: the result for `CCCCCN1CC=CC23O[C@@H]4/C=C\CCCOC(=O)C4[C@H]2C(=O)N(CCO)[C@@H]3C1=O` (some centres undefined) reads -0.728; that for `O=C1NC(=O)C2C1C=CC(C(O)C1CCCCC1)N2Nc1ccccn1` (centres undefined), 0.177.
The same measure, in the same setting: the result for `COC(=O)C1(CC(C)C)C=C2C(=C(C)C(=O)C2C)CN1` (centres undefined) reads -0.423; that for `Cc1ccc(N2C(=O)c3ccccc3[C@@H](C(=O)NCCN3CCOCC3)[C@@H]2c2ccc(CO)cc2)nc1`, -2.27.
Regarding `COCCOC(=O)N1C(=O)[C@@]2(c3cc(C#CCNC(N)=O)ccc31)[C@H](c1ccc(O)cc1)N1[C@H](c3ccccc3)[C@H](c3ccccc3)OC(=O)[C@H]1[C@@H]2C(=O)N1CCc2cc(OC)c(OC)cc2C1`, the composite z-score amounted to 0.336.
Consider `O=C(NC1CC1)[C@@H]1c2ccccc2C(=O)N(C2CCCCC2)[C@H]1c1ccc(CO)cc1`, for which the composite z-score is -0.518.
`COc1ccc([Si](C)(C)[C@@H]2[C@@H](CC(=O)N(CCO)Cc3ccccc3)O[C@]3(C(=O)N(Cc4cccc(I)c4)c4ccccc43)[C@H]2C)cc1` gave a composite z-score of 0.604.

A further experiment has as its target Follistatin (Homo sapiens) (UniProt P19883). The experiment is described as follows: FST protein binding to printed compounds – biochemical, small-molecule microarray, 635/667 nm fluorescence, primary screen (AID 1132). The settings on record: 635 nm fluorescence, higher = more signal.
`O=C(O)C1=CC[C@H]2C(=O)N(c3ccccc3)C(=O)[C@@H]12` yielded a composite z-score of 0.845.
`CCc1cccc(NC(=O)O[C@H]2[C@H](OC(=O)Nc3ccccc3-c3ccccc3)[C@H](OC(=O)Nc3ccccc3-c3ccccc3)[C@@H](OC)O[C@@H]2CO)c1` had a composite z-score of 1.36.
Same read-out and setting: to `C=C(COC)/C(=C/C[C@@H](OC(C)=O)c1cccc(OCCO)c1)c1cnc2ccccc2c1` belongs 1.42; to `Cc1ccc(S[C@]2(C(=O)NCc3ccccc3)CC(=O)N(Cc3ccccc3C(F)(F)F)[C@@H]2c2ccc(CO)cc2I)cc1`, 0.0443.
For `COCCOC(=O)N1C(=O)[C@@]2(c3cc(C#CC4(O)CCCCCC4)ccc31)[C@H](C(N)=O)[C@H]1C(=O)O[C@H](c3ccccc3)[C@H](c3ccccc3)N1[C@@H]2c1ccc(OCCO)cc1`, the composite z-score was found to be 1.34.
Same read-out and setting: to `COc1c(C)cc(-c2cc3c(c(CCc4ccccc4)n2)[Si](C(C)C)(C(C)C)O[C@H]3c2ccccc2)cc1C` belongs 0.029; to `COC(=O)[C@@]1(Cc2ccc(F)cc2)[C@H]2c3cc(C(=O)N(C)C)n(Cc4cccc5ccccc45)c3C[C@H]2CN1C(=O)c1ccccc1`, 0.137.
On the same count and under the same terms, the result for `CC(C)C[C@@H]1NC(=O)[C@@H]2C[C@H](C(=O)NCCCCCNC(=O)CS)[C@H](c3ccc(O)cc3)N2C1=O` reads 0.815; that for `C=C[C@@H](CO)NS(=O)(=O)c1ccc(Br)cc1`, 0.0216; that for `COC(=O)[C@@]1(Cc2ccc(F)cc2)[C@H]2c3cc(C(=O)N(C)C)n(CCF)c3C[C@H]2CN1C(=O)c1ccccc1`, -0.0051.
Still for that read-out and setting: to `COC(=O)[C@@]1(Cc2ccccc2)[C@H]2c3cc(C(=O)N(C)C)n(Cc4nc5ccccc5[nH]4)c3C[C@H]2CN1C(=O)c1ccccc1` belongs 0.804; to `C=C(C(=O)CC[C@@H](OC(=O)c1ccccc1-c1ccccc1C(=O)O)c1ccc(OCCO)cc1)C(C)C`, 1.2; to `COCCOC(=O)N1C(=O)[C@@]2(c3cc(C#CCCO)ccc31)[C@H](C(=O)N1CCN(c3ncccn3)CC1)[C@H]1C(=O)O[C@H](c3ccccc3)[C@H](c3ccccc3)N1[C@@H]2c1ccc(OCCO)cc1`, 1.21.
With `O=C1OC[C@@H](c2ccccc2)n2cc(/C=C/c3ccccc3)cc21`, the composite z-score was -0.324.
Same read-out and setting: to `CCOC(=O)C[C@H]1[C@H](OC(=O)c2cc3ccccc3oc2=O)[C@@H](NC(=O)Cc2ccc(OC)cc2)c2cc(OCCCO)ccc2N1C(=O)Cc1ccc(OC)cc1` belongs 0.705.
Still for that read-out and setting: to `C=CCN1C(=O)[C@@]2(O[C@@H](CCO)[C@H]([Si](C)(C)c3ccc(OC)cc3)[C@H]2C)c2cc(N3CCCCC3=O)ccc21` belongs 1.36.
In turn, `COc1ccc(CCNC(=O)[C@@]2(C)c3ccccc3C(=O)N(Cc3ccc(OC(F)(F)F)cc3)[C@H]2c2ccc(CO)cc2)cc1` showed a composite z-score of 1.3.
Still for that read-out and setting: the result for `COC(=O)[C@@]1(Cc2ccccc2)[C@H]2c3cc(C(=O)N(C)C)n(CCF)c3C[C@H]2CN1C(=O)c1ccccc1` reads 0.0139; that for `COc1ccc(NN2C(C(O)c3ccc(F)cc3)C=CC3C(=O)N(C4CCCCC4)C(=O)C32)cc1` (centres undefined), 1.15.
The same measure, in the same setting: the result for `COC(=O)[C@@]1(Cc2ccc(F)cc2)[C@H]2c3cc(C(=O)N(C)C)n(Cc4ccsc4Br)c3C[C@H]2CN1C(=O)c1ccccc1` reads -0.161; that for `COc1ccc(NN2C(C(O)c3ccccc3)C=CC3C(=O)N(C4CCCCC4)C(=O)C32)cc1` (centres undefined), 0.925; that for `C=CC[C@H](OC(=O)Nc1ccc(SC)cc1)c1ccc(O)c(F)c1`, 0.137.
On the same count and under the same terms, to `CO[C@H]1O[C@H](CO)[C@@H](OC(=O)CCc2ccccc2)[C@@H]2OC(=O)[C@@H](Cc3ccc4ccccc4c3)C/C=C/C[C@H](Cc3ccc4ccccc4c3)C(=O)O[C@@H]12` belongs -0.564.
Compound `COC(=O)[C@H](Cc1ccccc1)N1CC(C)(OC)O[C@@H](Cc2ccccc2)[C@H]1/C=C/C1CC1` (some centres undefined) came in with a composite z-score of 0.0103.
For the compound `C[C@H]1C2[C@H](Cc3ccccc3)NC(=O)[C@]23C(=O)N[C@@H](Cc2ccccc2)C(=O)N2CCC[C@H]2C(=O)NC/C=C/CC/C=C/C3[C@@H]2O[C@]12C` (some centres undefined), the composite z-score came out at 0.925.
Compound `C=C(C(=O)CC[C@@H](OC(=O)c1ccccc1-c1ccccc1C(=O)O)c1cccc(OCCO)c1)C(C)C` came in with a composite z-score of 1.53.
Turning to `C=C(CCCC)C(=O)CC[C@H](OC(=O)c1ccccc1-c1ccccc1C(=O)O)c1cccc(OCCO)c1`, the composite z-score is -0.0662.
Take `C=C(CCCC)/C(=C/C[C@@H](OC(C)=O)c1cccc(OCCO)c1)c1cc(C(=O)OC)ccc1OC`: the composite z-score was found to be 0.705.
Same read-out and setting: to `CCCCCN1CC=CC23O[C@@H]4/C=C\CCCOC(=O)C4[C@H]2C(=O)N(CCO)[C@@H]3C1=O` (some centres undefined) belongs -0.274; to `O=C1NC(=O)C2C1C=CC(C(O)C1CCCCC1)N2Nc1ccccn1` (centres undefined), 0.597; to `COC(=O)C1(CC(C)C)C=C2C(=C(C)C(=O)C2C)CN1` (centres undefined), 0.901.
In turn, `Cc1ccc(N2C(=O)c3ccccc3[C@@H](C(=O)NCCN3CCOCC3)[C@@H]2c2ccc(CO)cc2)nc1` came in with a composite z-score of 0.37.
`COCCOC(=O)N1C(=O)[C@@]2(c3cc(C#CCNC(N)=O)ccc31)[C@H](c1ccc(O)cc1)N1[C@H](c3ccccc3)[C@H](c3ccccc3)OC(=O)[C@H]1[C@@H]2C(=O)N1CCc2cc(OC)c(OC)cc2C1` had a composite z-score of 1.36.
Same read-out and setting: the result for `O=C(NC1CC1)[C@@H]1c2ccccc2C(=O)N(C2CCCCC2)[C@H]1c1ccc(CO)cc1` reads 0.27; that for `COc1ccc([Si](C)(C)[C@@H]2[C@@H](CC(=O)N(CCO)Cc3ccccc3)O[C@]3(C(=O)N(Cc4cccc(I)c4)c4ccccc43)[C@H]2C)cc1`, 1.48.
